# Where two headings read alike, the source gives them in different places.
# What was measured:
# Design in all cases: species or system human, MV4-11 + K-562 + COLO205 + SK-N-BE2 + OVCAR-8
# CLK1 = settings: read-out: apparent Kd, n = 1
# CLK4 = settings: read-out: apparent Kd, n = 1
# DYRK1A = settings: read-out: apparent Kd; compound concentrations:100 nM and 1000 nM (sheet 'Samples'); n = 1
# GSK3B = settings: read-out: apparent Kd, n = 1
# CSNK1D = settings: read-out: apparent Kd, n = 1
# CSNK1E = settings: read-out: apparent Kd, n = 1
# MAPK14 = settings: read-out: apparent Kd, n = 1
# MAPKAPK2 = settings: read-out: apparent Kd; compound concentrations:100 nM and 1000 nM (sheet 'Samples'); n = 1
# FER = settings: read-out: apparent Kd; compound concentrations: 100 nM and 1000 nM (sheet 'Samples'), CATDS: 0.14947425083021301; n = 1
# IGF1R = settings: read-out: apparent Kd; compound concentrations: 100 nM and 1000 nM (sheet 'Samples'), CATDS: 0.12946189122978499; n = 1
# INSR = settings: read-out: apparent Kd; compound concentrations: 100 nM and 1000 nM (sheet 'Samples'), CATDS: 0.154401741124819; n = 1
# PLK1 = settings: read-out: apparent Kd; compound concentrations: 100 nM and 1000 nM (sheet 'Samples'), CATDS: 0.14661258796571799; n = 1
# COX5A = settings: read-out: apparent Kd; compound concentrations: 100 nM and 1000 nM (sheet 'Samples'), CATDS: 4.1546789230528999E-2; n = 1
# GSK3A = settings: read-out: apparent Kd; compound concentrations: 100 nM and 1000 nM (sheet 'Samples'), CATDS: 6.2645628894546598E-2; n = 1
# GTPBP4 = settings: read-out: apparent Kd; compound concentrations: 100 nM and 1000 nM (sheet 'Samples'), CATDS: 4.05365212601312E-2; n = 1
# LATS1 = settings: read-out: apparent Kd; compound concentrations: 100 nM and 1000 nM (sheet 'Samples'), CATDS: 6.4509671540351102E-2; n = 1
# PAK4 = settings: read-out: apparent Kd; compound concentrations: 100 nM and 1000 nM (sheet 'Samples'), CATDS: 5.9667413912450298E-2; n = 1
# PAK6 = settings: read-out: apparent Kd; compound concentrations: 100 nM and 1000 nM (sheet 'Samples'), CATDS: 9.5972545463879802E-2; n = 1
# PKN1 = settings: read-out: apparent Kd; compound concentrations: 100 nM and 1000 nM (sheet 'Samples'), CATDS: 5.7657473805166601E-2; n = 1
# PKN2 = settings: read-out: apparent Kd; compound concentrations: 100 nM and 1000 nM (sheet 'Samples'), CATDS: 4.3276435854429397E-2; n = 1
# PRKACA = settings: read-out: apparent Kd; compound concentrations: 100 nM and 1000 nM (sheet 'Samples'), CATDS: 0.169432353175829; n = 1
# PRKACB = settings: read-out: apparent Kd; compound concentrations: 100 nM and 1000 nM (sheet 'Samples'), CATDS: 0.14426679409785001; n = 1
# PRKCD = settings: read-out: apparent Kd; compound concentrations: 100 nM and 1000 nM (sheet 'Samples'), CATDS: 4.3301317069520798E-2; n = 1
# PRKCQ = settings: read-out: apparent Kd; compound concentrations: 100 nM and 1000 nM (sheet 'Samples'), CATDS: 0.16159232019623801; n = 1
# PRKG1 = settings: read-out: apparent Kd; compound concentrations: 100 nM and 1000 nM (sheet 'Samples'), CATDS: 5.6874913121809097E-2; n = 1
# PRKX = settings: read-out: apparent Kd; compound concentrations: 100 nM and 1000 nM (sheet 'Samples'), CATDS: 0.106921293671462; n = 1
# ROCK2 = settings: read-out: apparent Kd; compound concentrations: 100 nM and 1000 nM (sheet 'Samples'), CATDS: 4.7086778656787398E-2; n = 1
# MAPK10 = settings: read-out: apparent Kd; compound concentrations: 100 nM and 1000 nM (sheet 'Samples'), CATDS: 0.188105641093985; n = 1
# MAPK9 = settings: read-out: apparent Kd; compound concentrations: 100 nM and 1000 nM (sheet 'Samples'), CATDS: 0.212522711291111; n = 1
# CLK2 = settings: read-out: apparent Kd; compound concentrations: 100 nM and 1000 nM (sheet 'Samples'), CATDS: 1; n = 1
# [1] = compound concentrations:100 nM and 1000 nM (sheet 'Samples')
smiles,measurement,setting,value
O=c1[nH]cc(-c2ccc(O)cc2)c2sc(-c3ccncc3)cc12 [GSK1033723A],potency estimated from few doses,CLK1; [1],471 nM
same,potency estimated from few doses,CLK4; [1],148 nM
same,potency estimated from few doses,DYRK1A,1550 nM
same,potency estimated from few doses,GSK3B; [1],1220 nM
N#Cc1ccc(Oc2nccc(-c3c(-c4ccc(F)cc4)ncn3C3CCNCC3)n2)cc1 [SB-242721],potency estimated from few doses,CSNK1D; [1],710 nM
same,potency estimated from few doses,CSNK1E; [1],1740 nM
same,potency estimated from few doses,MAPK14; [1],844 nM
same,potency estimated from few doses,MAPKAPK2,496 nM
CNC(=O)c1ncccc1Nc1nc(Nc2cc3c(cc2OC)CCCN3C(=O)CN(C)C)nc2[nH]ccc12 [GSK2220400A],potency estimated from few doses,"CLK1; compound concentrations: 100 nM and 1000 nM (sheet 'Samples'), CATDS: 0.27992821641946602",321 nM
same,potency estimated from few doses,"CLK4; compound concentrations: 100 nM and 1000 nM (sheet 'Samples'), CATDS: 0.21204627821104199",504 nM
same,potency estimated from few doses,FER,1020 nM
same,potency estimated from few doses,IGF1R,1500 nM
same,potency estimated from few doses,INSR,949 nM
same,potency estimated from few doses,PLK1,1070 nM
CCn1c(-c2nonc2N)nc2c(C#CC(C)(C)O)nc(OC[C@H](N)c3ccccc3)cc21 [GSK943949A],potency estimated from few doses,COX5A,1670 nM
same,potency estimated from few doses,GSK3A,424 nM
same,potency estimated from few doses,"GSK3B; compound concentrations: 100 nM and 1000 nM (sheet 'Samples'), CATDS: 5.5933303342936301E-2",576 nM
same,potency estimated from few doses,GTPBP4,1880 nM
same,potency estimated from few doses,LATS1,394 nM
same,potency estimated from few doses,PAK4,482 nM
same,potency estimated from few doses,PAK6,167 nM
same,potency estimated from few doses,PKN1,529 nM
same,potency estimated from few doses,PKN2,1390 nM
same,potency estimated from few doses,PRKACA,64.8 nM
same,potency estimated from few doses,PRKACB,82.7 nM
same,potency estimated from few doses,PRKCD,1390 nM
same,potency estimated from few doses,PRKCQ,69.5 nM
same,potency estimated from few doses,PRKG1,549 nM
same,potency estimated from few doses,PRKX,137 nM
same,potency estimated from few doses,ROCK2,999 nM
Fc1ccc(-c2ncn(CCCN3CCOCC3)c2-c2ccncc2)cc1 [SB-210313],potency estimated from few doses,"CSNK1D; compound concentrations: 100 nM and 1000 nM (sheet 'Samples'), CATDS: 0.19836678982407999",1230 nM
same,potency estimated from few doses,"CSNK1E; compound concentrations: 100 nM and 1000 nM (sheet 'Samples'), CATDS: 0.16080040098047499",2020 nM
same,potency estimated from few doses,MAPK10,1380 nM
same,potency estimated from few doses,"MAPK14; compound concentrations: 100 nM and 1000 nM (sheet 'Samples'), CATDS: 0.26893269490410898",706 nM
same,potency estimated from few doses,MAPK9,1070 nM
FC(F)(F)c1cccc(Nc2nccc(-c3cnn4nc(-c5ccccc5)ccc34)n2)c1 [GW819077X],potency estimated from few doses,CLK2,960 nM

# From PMC11062922 (Nature Chemical Biology, 2023)
